Source: article PMC4552634, “A New Set of Chemical Starting Points with Plasmodium falciparum Transmission-Blocking Potential for Antimalarial Drug Discovery” (PLoS ONE, 2015)
The whole screen tested about 13,000 compounds, of which about 3,200 (25%) showed an effect of 50% or more. Some of the results follow.

System: P. falciparum stage V gametocytes
Parameters: BacTiter-Glo ATP luminescence viability of purified stage V gametocytes in 384-well plates, per cent inhibition versus DMSO
Conditions: 48 h, 5 µM; inhibitor

Q: For `O=c1cc(NCCNCc2cccc(-c3ccccc3)c2)[nH]c2ccccc12` [TCMDC-139376], which “% Inhibition” value is on record?
A: 20.69%

Q: How did the “% Inhibition” value turn out when `Cc1cc(N(C)C)nc(Nc2ccc(NC(=O)CCc3ccccc3)cc2)n1` [TCMDC-124721] was run?
A: 2.562%

Q: How did the “% Inhibition” value turn out when `CC(C)C(C(=O)n1ncc2c3c(N)nc(N)nc3ccc21)C(C)C` [TCMDC-137333] was run?
A: -35.38%

Q: For `CN(C)CCNC(=O)c1ccc(-c2ccc3c(Nc4ccccc4)c(C(N)=O)cnc3c2)cc1` [TCMDC-138672], which “% Inhibition” value is on record?
A: 14.13%

Q: For `O=C(Nc1cccc(-c2ccc(-c3nc4ccc(C(F)(F)F)cc4[nH]3)cc2)c1)c1cccnc1` [TCMDC-136930], which “% Inhibition” value is on record?
A: 51.27%

Q: For `O=C(Nc1ccc(F)cc1)c1ccc(C(=O)NC2CCN(CC3CCCCC3)CC2)cc1` [TCMDC-136749], which “% Inhibition” value is on record?
A: -13.8%

Q: With `Cc1cc(O)nc(NC(=N)NOCc2ccccc2)n1` [TCMDC-131683] as the compound, how does the “% Inhibition” value read?
A: 7.113%

Q: `COc1ccc(Nc2nc(C)cc(NC3CCCC3)n2)cc1` [TCMDC-133465] was tested. Which “% Inhibition” value did it give?
A: 24.25%

Q: Which “% Inhibition” value does the source give for `O=C(Nc1ccc(Oc2ccccc2)cc1)N(CCN1CCCC1)Cc1ccc(-c2ccc(CN3CCNCC3)cc2)cc1` [TCMDC-139652] here?
A: 103.6%

Q: For `CC[C@H]1CN2CC[C@H]1C[C@@H]2[C@@H](O)c1cc(Cl)nc2ccc(OC)cc12` [TCMDC-137467], which “% Inhibition” value is on record?
A: -42.11%

Q: Which “% Inhibition” value does the source give for `OC[C@H]1CCCN1CC#Cc1cc2c(Nc3ccc(OCc4cccc(F)c4)c(Cl)c3)ncnc2s1` [TCMDC-138787] here?
A: -22.43%

Q: With `CCOCc1cn(CC(=O)c2ccc(-c3ccccc3)cc2)c(C)nc1=N` [TCMDC-124243] as the compound, how does the “% Inhibition” value read?
A: -19.83%

Q: `O=C(c1cc(C(=O)Nc2ccccc2F)c(=O)n(-c2ccccc2F)c1)c1cc(Cl)ccc1O` [TCMDC-123625] was tested. Which “% Inhibition” value did it give?
A: 90.03%

Q: For `O=C(N[C@H]1CCN(Cc2ccc(OCCCN3CCCCC3)cc2)C1)c1ccc(Oc2ccccc2)cc1` [TCMDC-141773], which “% Inhibition” value is on record?
A: 88.22%

Q: `COc1ccc2nccc([C@@H](O)CN3CCC(NC(=O)C(c4cc5ccccc5o4)N4CCC(Cc5ccccc5)CC4)CC3)c2c1` (stereo partly drawn) [TCMDC-140997] was tested. Which “% Inhibition” value did it give?
A: 26.99%

Q: `Nc1nc(N)c2nc(C3CC=CCC3)c(N)nc2n1` (centres unmarked) [TCMDC-141989] was tested. Which “% Inhibition” value did it give?
A: 6.679%

Q: With `CC1(C)N=C(N)N=C(N)N1OCC1COc2ccccc2O1` (stereo not drawn) [TCMDC-131585] as the compound, how does the “% Inhibition” value read?
A: 1.956%

Q: Which “% Inhibition” value does the source give for `Oc1ccc2[nH]c(-c3cccc(F)c3)nc2c1CN1CCC(O)(c2ccccc2)CC1` [TCMDC-136359] here?
A: -19.77%

Q: For `O=C(/C=C/c1ccc(F)cc1)NC1CCC(CCN2CCc3ccccc3CC2)CC1` (centres unmarked) [TCMDC-139451], which “% Inhibition” value is on record?
A: -36.35%

Q: `CC(C)(C)c1ccc(NC(=O)c2cccc(CN3CCCN(Cc4cccc(O)c4)CC3)c2)cc1` [TCMDC-135983] was tested. Which “% Inhibition” value did it give?
A: -11.1%

Q: With `CCN(CC)CCN(CCN(CC)CC)c1ccc2c(c1)Sc1c(Cl)ccc(Cl)c1S2` [TCMDC-137934] as the compound, how does the “% Inhibition” value read?
A: 63.92%

Q: How did the “% Inhibition” value turn out when `CCOc1cc(C)ccc1N1CCN(CCN2CCC(NC(=O)c3ccc(-c4ccc(C#N)cc4)cc3)CC2)CC1` [TCMDC-138866] was run?
A: 88.4%

Q: For `N#Cc1ccc2nc(-c3ccccc3)[nH]c2c1` [TCMDC-137223], which “% Inhibition” value is on record?
A: 19.91%

Q: Which “% Inhibition” value does the source give for `O=C(/C=C/c1cc(C(F)(F)F)ccc1F)NCCCCCN1CCC(c2c[nH]c3ccccc23)CC1` [TCMDC-140010] here?
A: -22%

Q: `COc1ccc(NC(=O)c2ccc(OCCCCCCCOc3ccc(C(=O)Nc4ccc(OC)c(N5CCN(C)CC5)c4)cc3)cc2)cc1N1CCN(C)CC1` [TCMDC-139007] was tested. Which “% Inhibition” value did it give?
A: 102%

Q: With `CCOc1c(C)cc(C(F)(F)F)cc1CNCCCNc1cc(=O)c2ccccc2[nH]1` [TCMDC-141046] as the compound, how does the “% Inhibition” value read?
A: -34.36%

Q: Which “% Inhibition” value does the source give for `Cc1noc(C)c1-c1ccc(C(=C2CCCCCC2)c2ccc(O)cc2)cc1` [TCMDC-135873] here?
A: -11.65%

Q: Which “% Inhibition” value does the source give for `CC[C@H]1CN2CC[C@H]1C[C@H]2[C@H](O)c1cc(-c2ccccc2C)nc2ccc(OC)cc12` [TCMDC-141190] here?
A: 15.24%

Q: Which “% Inhibition” value does the source give for `O=C(COc1ccccc1)Nn1cnc2ccccc21` [TCMDC-124536] here?
A: 15.87%

Q: With `COc1ccc2nccc([C@@H](O)CN3CCC(NCc4ccc5nnsc5c4)CC3)c2c1` [TCMDC-140923] as the compound, how does the “% Inhibition” value read?
A: 19.95%

Q: Which “% Inhibition” value does the source give for `COc1ccc(-c2ccc(CNCc3ccc(F)cc3)cc2)cc1S(=O)(=O)NCCN1CCCC1` [TCMDC-132282] here?
A: 111.7%

Q: Which “% Inhibition” value does the source give for `O=C1C2=C(Nc3ccccc3SC2c2cccs2)c2ccccc21` (centres unmarked) [TCMDC-124060] here?
A: -4.275%

Q: For `CC(N)(Cc1ccc(O)cc1)c1nn[nH]n1` (centres unmarked) [TCMDC-131387], which “% Inhibition” value is on record?
A: -7.705%

Q: `NCCCN(Cc1ccc(Cl)c(Cl)c1)C(=O)Nc1ccc(Cl)c(Cl)c1` [TCMDC-139415] was tested. Which “% Inhibition” value did it give?
A: 96.81%

Q: How did the “% Inhibition” value turn out when `CC(=O)Nc1cccc(C(=O)Nc2cccc(-c3cccc(-c4nc5ccc(F)cc5[nH]4)c3)c2)c1` [TCMDC-132137] was run?
A: 91.99%

Q: With `COc1cc(OC)c2c(c1Cl)O[C@]1(C2=O)C(=O)C(Cc2ccccc2)(Cc2ccccc2)C(=O)C[C@H]1C` [TCMDC-131804] as the compound, how does the “% Inhibition” value read?
A: 9.09%

Q: Which “% Inhibition” value does the source give for `Cc1ccc(CN2CCCN(Cc3cccc(NC(=O)c4ccc(Cl)c(Cl)c4)c3)CC2)cc1` [TCMDC-141835] here?
A: 80.74%

Q: How did the “% Inhibition” value turn out when `CN(C(=O)/C=C/c1cc(C(F)(F)F)ccc1F)C1CCN(CCCCCNC(=O)/C=C/c2ccc(Cl)c(Cl)c2)CC1` [TCMDC-139991] was run?
A: -46.39%

Q: For `COc1cc2c(cc1C(F)(F)F)N(C(=O)Nc1cc(Br)cc(-c3cccnc3)c1)CC2` [TCMDC-139024], which “% Inhibition” value is on record?
A: 0.01985%

Q: Which “% Inhibition” value does the source give for `CC1(C)NC(N)=NC(=N)N1OCc1ccc2ccccc2c1CON1C(=N)N=C(N)NC1(C)C` [TCMDC-131631] here?
A: -34.98%

Q: How did the “% Inhibition” value turn out when `O=C(Nc1ccc(OC2CCN(Cc3ccc(F)cc3)CC2)c(Cl)c1)c1ccco1` [TCMDC-133750] was run?
A: 24.88%
